# Tested on: CDKL1
# Conditions: concentration: 1 μM, replicates: in singlicate; n = 1
# 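Also: KINOMEscan kinase panel screen.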
row,Compound,%Inh [%]
1,COc1cc(Nc2nccc(N3CCC(NS(=O)(=O)c4ccc(NC(C)=O)cc4)CC3)n2)cc(OC)c1OC [GSK1379825],19
2,O=C1NC(=O)C(c2ccccc2Cl)=C1Nc1cccc(Cl)c1 [SB-342409],16
3,Cc1cc(-c2ccnc(Nc3cccc(C#N)c3)n2)cc(C)c1O [GSK1440913],1
4,CC(C)NCC(Cc1ccccc1)NC(=O)c1cc(Br)c(-c2ccnc3[nH]ccc23)s1.Cl.Cl (stereo not shown) [GSK1383281],17
5,Nc1ncc(-c2ccc3nccc(-c4ccncc4)c3c2)cc1S(=O)(=O)N1CCCCC1 [GSK1693850],0
6,COc1cc(Nc2ccnc3cc(-c4ccncc4)ccc23)cc(OC)c1OC.Cl [GW494610],100
7,COC(=O)Nc1nc2ccc(Oc3ccc(NC(=O)Nc4cc(C(F)(F)F)ccc4F)cc3)cc2[nH]1.Cl [GW654607],21
8,c1ccc(Oc2ccc(Nc3ccnc4cc(-c5ccc(CN6CCCCC6)o5)ccc34)cc2)nc1 [GW567143],0
9,COc1cccc(CC(=O)N2CCc3cc(-c4cn(C)c5ncnc(N)c45)ccc32)c1 [GSK2608899],1
10,COc1ccc(C)c(Nc2ccnc(Nc3ccc(-c4cnc[nH]4)cc3)n2)c1.Cl [GW784041],44
11,CCNC(=O)/C=C/c1n[nH]c2cc(Sc3ccccc3C(=O)NC)ccc12,17
12,Cl.N#CCc1ccc(Nc2nccc(Nc3ccc(Oc4ccccc4)cc3)n2)cc1 [GW639905],3
13,CC(=O)Nc1cn2nc(Oc3cccc(NC(=O)c4cccc(C(F)(F)F)c4)c3)ccc2n1,48

# Source: publication PMC5540273 (PLoS ONE, 2017)
